Data published in PubChem BioAssay AID504373 (National Center for Advancing Translational Sciences (NCATS), 2011).
Inconclusive results are not listed. Activity calls are given as the source filed them.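 How the source made its calls: active means fewer circulating green fluorescent tagged thrombocytes in treated fish, with no visible harm to the embryos; inconclusive means compound visibly harmful to the embryos; inactive means no drop in circulating tagged thrombocytes.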

Assay: qHTS Assay for Compounds Blocking the Interaction Between CBF-beta and RUNX1 for the Treatment of Acute Myeloid Leukemia: Zebrafish assay for Hematopoiesis, SAR for Probe
Settings: GFP-cd41 zebrafish embryos, microscopy, 5 days, stronger effect = lower value
Source text: NIH Chemical Genomics Center [NCGC] NIH Molecular Libraries Probe Production centers Network [MLPCN] MLPCN Grant: X01MH083259-01 Assay Submitter (PI): Paul Liu NCGC Assay Overview: Core Binding Factor (CBF) abnormalities are associated with 20-25% of all acute myeloid leukemias (AML), of which 5-10% are further sub classified as acute myelomonocytic leukemia with eosinophilia, also known as M4Eo in the FAB classification scheme. This subtype of leukemia is usually associated with chromosome 16 inversion (p13:q22). Chromosome 16 inversion results in formation of the fusion oncogene CBFB-MYH11, which encodes the fusion protein CBF-beta-SMMHC. […] It has been hypothesized that the interference of CBF-beta and RUNX1 binding could have therapeutic implications for patients with CBF mediated leukemias. We developed a CBF-beta and RUNX1 binding assay in AlphaScreenTM format and optimized it for high throughput screening to search for inhibitors. The goal of this project is to screen MLPCN's compound collection (MLSMR) for identifying the inhibitors of the interaction between CBF-beta and RUNX1 proteins as research probes. If these probes work well in the animal models, the ultimate goal of this project is to development a new drug treatment for this disease. […] These fish contain a genomic modulation where GFP has been fused to cd41, a marker for thrombocytes, and thus circulating thrombocytes can be easily imaged in anesthetized fish.
Assay protocol: GFP-cd41 zebrafish were kindly provided by the Liu lab. Zebrafish embryos were incubated with compound (<0.1% DMSO final) at 48 hours post fertilization, for 5 days. Embryos were manually scored under a microscope with GFP illumination for circulating GFP-tagged thrombocytes. Keywords: MLSMR, MLPCN, NIH Roadmap, qHTS, NCGC, Core binding factor, CBF, CBF-beta, Acute myeloid leukemia

| Compound | fish with circulating GFP thrombocytes (at 25 µM) | fish with circulating GFP thrombocytes (at 50 uM) [%] |
| --- | --- | --- |
| CN1C(=O)CN=C(c2ccc[nH]2)c2cc(Cl)ccc21 (tested in a mixture with another compound) | 29.2% (active) | 0 |
| CCN(CC)CCN1C(=O)CN=C(c2ccc[nH]2)c2cc(Cl)ccc21 | 45.8% (active) | 70.8 |
| CCN(CC)CCN1C(=O)CN=C(c2ccccn2)c2cc(Cl)ccc21 | 66.7% (active) | 66.7 |
